Test results as given in PubChem BioAssay (NCATS).
Results filed as inconclusive are left out. Activity calls are given as the source filed them. Unless noted, calls come from the whole dose curve; as a rule, active = well fitted curve in the direction sought with a large enough effect; inconclusive = small, poorly fitted or top-dose-only effect, or another doubt; inactive = no such curve, though single readings can be large; an effect the other way counts as inactive or inconclusive.

How the values were obtained:
[1] = target: Rap guanine nucleotide exchange factor 3 (Homo sapiens) (UniProt O95398); assay: Confirmatory qHTS for agonist of cAMP-regulated guanine nucleotide exchange factor 3 (EPAC1) (AID 1645881);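 note: EPAC1 catalysed release of BODIPY-GDP from Rap1B seen as fluorescence loss; 100% = effect of cAMP agonist control; nearly all actives have a fitted effect of over 75% in size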
[2] = target: Rap guanine nucleotide exchange factor 4 (Homo sapiens) (UniProt Q8WZA2); assay: Confirmatory qHTS for agonist of cAMP-regulated guanine nucleotide exchange factor 4 (EPAC2) (AID 1645884);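 note: nucleotide exchange releases bodipy-GDP from Rap1 and this lowers its fluorescence; % is set by controls: 0 for no effect and ±100 for the full control effect; nearly all actives have a fitted effect of over 65% in size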
[3] = target: Rap guanine nucleotide exchange factor 3 (Homo sapiens) (UniProt O95398); assay: Counterscreen qHTS for agonist of cAMP-regulated guanine nucleotide exchange factor 3 (EPAC1) (AID 1645889); note: % of control where 0% means no effect; nearly all actives have a fitted effect of over 40% in size
Procedure, shortened: (§1)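 Rap1B-BODIPY-GDP 250 nM + GDP 50 uM; cpds 7-pt, final 9.74 nM–152 uM (activator mode) or from 7.32 nM upwards (inhibitor mode); RT; FI 480/540 nm at 5 and 30 min, then ± cAMP, reread.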

[4] = target: Rap guanine nucleotide exchange factor 4 (Homo sapiens) (UniProt Q8WZA2); assay: Confirmatory qHTS for antagonist of cAMP-regulated guanine nucleotide exchange factor 4 (EPAC2) (AID 1645885); note: % is set by controls: 0 for no effect and ±100 for the full control effect; nearly all actives have a fitted effect of over 25% in size
[5] = target: Rap guanine nucleotide exchange factor 3 (Homo sapiens) (UniProt O95398); assay: Counterscreen qHTS for antagonist of cAMP-regulated guanine nucleotide exchange factor 3 (EPAC1) (AID 1645888);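 note: fluorescence loss as bound BODIPY-GDP is released from Rap1B; % of control where 0% means no effect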
Procedure, shortened: as §1

[6] = target: DNA repair nuclease/redox regulator APEX1 (Homo sapiens) (UniProt P27695); assay: qHTS Validation Assay for Inhibitors of the Human Apurinic/apyrimidinic Endonuclease 1 (APE1) (AID 1705;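 note: TAMRA fluorescence gain over two minutes as APE1 cuts a quenched THF abasic duplex; % is set by controls: 0 for no effect and ±100 for the full control effect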)
Procedure, shortened: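 Substrate: 50 nM final fluorophore/quencher THF-abasic duplex. Enzyme preincubated with compounds 15 min, RT. Progress derived from fluorescence difference, third minus first kinetic read.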

[7] = target: Endonuclease 4 (Escherichia coli (strain K12)) (UniProt P0A6C1); assay: Counterscreen for APE1 Inhibitors: qHTS Validation Assay for Inhibitors of Endonuclease IV (AID 1708); note: % is set by controls: 0 for no effect and ±100 for the full control effect
Procedure, shortened: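 Enzymatic AP-site incision assay using a double-stranded THF substrate labelled with TAMRA and BHQ-2; released fluorescence signals activity. Enzyme 2 nM, substrate 50 nM, 15 min compound preincubation.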

[8] = qHTS for differential inhibitors of proliferation of Plasmodium falciparum line GB4 (AID 1816); conditions: Potency: Plasmodium falciparum GB4 proliferation inhibition;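 note: parasite growth measured after 72 h incubation; 0% = vehicle DMSO and -100% = reference inhibitor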
[9] = qHTS for differential inhibitors of proliferation of Plasmodium falciparum line 3D7 (AID 1876);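 note: parasite growth measured after three days of culture; 0% = vehicle wells and -100% = reference inhibitor wells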
[10] = qHTS for differential inhibitors of proliferation of Plasmodium falciparum line D10 (AID 1877);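 note: parasites grown with compound for 72 h before DNA staining; plate controls were vehicle wells for no effect and reference inhibitor wells for full effect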
[11] = qHTS for differential inhibitors of proliferation of Plasmodium falciparum line Dd2 (AID 1882); conditions: Potency: Plasmodium falciparum Dd2 proliferation inhibition;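 note: compound exposure of 72 h on infected erythrocytes; plate controls were DMSO vehicle for no effect and 0.29 µM artemisinin for full effect; nearly all actives have a fitted effect of over 65% in size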
Procedure, shortened: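 SYBR Green I DNA fluorescence read-out, ex 485/em 535 nm. Signals were normalized to 0.29 uM artemisinin and DMSO wells, then corrected using vehicle-only plates flanking each stack. Parasite growth ran 72 h in erythrocytes before lysis.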

[12] = qHTS for differential inhibitors of proliferation of Plasmodium falciparum line W2 (AID 1883); conditions: Potency: Plasmodium falciparum W2 proliferation inhibition;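 note: parasites grown with compound for 72 h before lysis and staining; 0% = vehicle wells and -100% = control inhibitor wells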
[13] = qHTS Assay for Modulators of Human Peripheral Myelin Protein 22 (PMP22) Expression/Activity (AID 1967; active = well fitted curve in the direction sought with a large enough effect in the signal ratio; the % refers to the signal ratio;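 note: 0% = untreated cells and 100% end not stated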)
Procedure, shortened: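 Engineered MSC80 cells, Pmp22-promoter green and EF-alpha red luciferase reporters; 24h compound treatment at 37 °C. Concentration-response fits on green, red and ratio signals, each overlap-corrected, with %Activity normalized to untreated wells.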

[14] = target: Ferritin light chain (Equus caballus) (UniProt P02791); assay: qHTS Validation Assay for Identification of Novel General Anesthetics (AID 2323); note: % is set by controls: 0 for no effect and ±100 for the full control effect
Procedure, shortened: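 Normalized fluorescence response, scaled between free 1-AMA and 1-AMA/apoferritin complex, fitted to a four-parameter Hill equation for concentration-effect values. Binding mix: 10 uM horse-spleen apoferritin, 50% saturated 1-AMA in PBS; read 380/535 nm after 10 min.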

[15] = target: ATP-dependent DNA helicase Q1 (Homo sapiens) (UniProt P46063); assay: qHTS Validation Assay for Inhibitors of RecQ-Like Dna Helicase 1 (RECQ1) (AID 2353);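 note: plate controls were DMSO vehicle for no effect and enzyme-free control for full effect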
Procedure, shortened: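 50 nM RECQ1T1 preincubated 15 min with compound in Tris pH 8.0 buffer with MgCl2, DTT, Tween-20 and 2.5 ug/ml poly(dI-dC); started with 200 nM TAMRA/BHQ-2 forked duplex and 2 mM ATP. Unwinding read as fluorescence (525/598 nm), two reads 2 h apart.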

[16] = Validation screen for inhibitors of Lassa infection (AID 463096; calls by dose curve; note: potency is the fitted concentration of half-maximal effect)
[17] = Quantitative high throughput screen for delayed death inhibitors of the malarial parasite plastid, 96 hour incubation (AID 488745); note: % is set by controls: 0 for no effect and ±100 for the full control effect; nearly all actives have a fitted effect of over 70% in size
Procedure, shortened: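 P. falciparum carrying an integrated firefly luciferase reporter, grown in erythrocytes (2% hematocrit, 0.1% parasitemia final) in RPMI 1640/0.5% Albumax, was exposed to compound for 96 h (two generations) at 37 C, 5% CO2. Luminescence decrease indicated growth inhibition.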

[18] = Quantitative high throughput screen for delayed death inhibitors of the malarial parasite plastid, 48 hour incubation (AID 488752); note: % is set by controls: 0 for no effect and ±100 for the full control effect; nearly all actives have a fitted effect of over 65% in size
Procedure, shortened: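 Erythrocytes infected with P. falciparum carrying an integrated firefly luciferase reporter (2% hematocrit, 0.1% parasitemia final) were exposed to compounds in RPMI 1640/0.5% Albumax for 48 h at 37 C, 5% CO2. Growth inhibition was scored as reduced luminescence.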

[19] = target: M-phase phosphoprotein 8 (Homo sapiens) (UniProt Q99549); assay: qHTS Validation Assay for Inhibitors for MPP8 Chromodomain Interactions with Methylated Histone Tails (AID 488949);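 note: 50 nM MPP8 with 50 nM peptide preformed then compounds added for 30 min; AlphaScreen signal from MPP8 chromodomain bound to biotinylated H3K9me3 peptide; top concentration of the series differs between compounds; % is set by controls: 0 for no effect and ±100 for the full control effect; nearly all actives have a fitted effect of over 55% in size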
Procedure, shortened: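 Chemiluminescent proximity assay: histidine-tag capture via nickel acceptor beads, biotin peptide via streptavidin donor beads. Protein and peptide each at 50 nM, pH 7.4, with 30 min incubations at room temperature for complex formation, compound exposure and bead binding.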

[20] = target: Transient receptor potential cation channel subfamily V member 1 (Homo sapiens) (UniProt Q8NER1); assay: HTS Assay for Compounds that Act as Enhancers of the Vanilloid Receptor 1 (AID 488979); note: 0% is about no effect
Procedure, shortened: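 Calcium influx kinetics via Fluo-8 (480/520 nm) in TRPV1-expressing cells, 2000/well cultured overnight at 35.5C. Compound-alone read 3 min (agonist phase), followed by EC20 capsaicin challenge for 2 min (enhancer phase).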

[21] = target: Thyrotropin-releasing hormone receptor (Homo sapiens) (UniProt P34981); assay: qHTS for Small Molecule Agonists and Allosteric Enhancers of Human TRH Receptor: Validation Screen for Agonists (AID 493127;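 active = calcium activation more than 3 SD above the typical response in the agonist read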;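 note: intracellular calcium rise by fluo-8 fluorescence before TRH EC20 addition; 0% is about no effect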); conditions: TRH receptor agonist cell assay; at 2 µM; stronger effect = higher value
Procedure, shortened: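 TRHR-expressing cells were plated overnight in serum-containing medium, then loaded with fluo-8 calcium dye at room temperature for 30 min–1.5 h. After a 10 s baseline, compound was pin-transferred and calcium fluorescence (ex 480/em 530) read kinetically for agonist response.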

[22] = target: Galactokinase (Homo sapiens) (UniProt P51570); assay: qHTS Validation Assay for Inhibitors of Human Galactokinase (GALK) (AID 493189); note: 0% is about no effect
Procedure, shortened: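 Enzyme activity is inferred from ATP consumption: human GALK phosphorylates galactose (100 uM) using 35 uM ATP for 1 h at room temperature, and luciferase-based Kinase-Glo Plus reports unconsumed ATP.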

[23] = Validation screen for small molecules that induce DNA re-replication in SW480 colon adenocarcinoma cells (AID 504364); note: 0% is about no effect
Procedure, shortened: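 SW480 cells seeded at 250 per well were exposed to compound or DMSO for 48 hr at 37 C, 5% CO2, then stained with Hoechst for 40 min. DNA content per nucleus was imaged (405 nm ex, 500-530 nm em).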

[24] = target: Voltage-gated inwardly rectifying potassium channel KCNH2 (Homo sapiens) (UniProt Q12809); assay: qHTS Assay for Small Molecule Inhibitors of the Human hERG Channel Activity (AID 588834);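 note: top concentration of the series differs between compounds; % is set by controls: 0 for no effect and ±100 for the full control effect; lower thallium flux fluorescence means stronger hERG block; nearly all actives have a fitted effect of over 50% in size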
Procedure, shortened: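 Blockade is seen as reduced FluxOR thallium-flux fluorescence in U2OS cells expressing hERG from a BacMam construct, in Opti-MEM with 2% FCS. Concentration-response data fitted to the Hill equation for AC50.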

[25] = target: Catechol O-methyltransferase (Homo sapiens) (UniProt P21964); assay: Confirmatory Screen for Target Class Profiling of Small Molecule Inhibitors of Methyltransferases (AID 1745852); conditions: MTase-Glo luminescence, SAH detection, recombinant enzyme; measured here: COMT max response; stronger effect = lower value; for activity change, negative = inhibition: % is set by controls: 0 for no effect and ±100 for the full control effect
[26] = target: Guanidinoacetate N-methyltransferase (Homo sapiens) (UniProt Q14353); assay: as above; conditions: MTase-Glo luminescence, SAH detection, recombinant enzyme; activity change, negative = inhibition: at 85.7 µM (top of the series) unless noted
[27] = target: Nicotinamide N-methyltransferase (Homo sapiens) (UniProt P40261); assay: as above; conditions: MTase-Glo luminescence, SAH detection, recombinant enzyme; measured here: NNMT max response; stronger effect = lower value
[28] = target: Phenylethanolamine N-methyltransferase (Homo sapiens) (UniProt P11086); assay: as above; conditions: MTase-Glo luminescence, SAH detection, recombinant enzyme; measured here: PNMT max response; stronger effect = lower value

Chain of Rap guanine nucleotide exchange factor 3 (Homo sapiens) (O95398 whole entry, looked up): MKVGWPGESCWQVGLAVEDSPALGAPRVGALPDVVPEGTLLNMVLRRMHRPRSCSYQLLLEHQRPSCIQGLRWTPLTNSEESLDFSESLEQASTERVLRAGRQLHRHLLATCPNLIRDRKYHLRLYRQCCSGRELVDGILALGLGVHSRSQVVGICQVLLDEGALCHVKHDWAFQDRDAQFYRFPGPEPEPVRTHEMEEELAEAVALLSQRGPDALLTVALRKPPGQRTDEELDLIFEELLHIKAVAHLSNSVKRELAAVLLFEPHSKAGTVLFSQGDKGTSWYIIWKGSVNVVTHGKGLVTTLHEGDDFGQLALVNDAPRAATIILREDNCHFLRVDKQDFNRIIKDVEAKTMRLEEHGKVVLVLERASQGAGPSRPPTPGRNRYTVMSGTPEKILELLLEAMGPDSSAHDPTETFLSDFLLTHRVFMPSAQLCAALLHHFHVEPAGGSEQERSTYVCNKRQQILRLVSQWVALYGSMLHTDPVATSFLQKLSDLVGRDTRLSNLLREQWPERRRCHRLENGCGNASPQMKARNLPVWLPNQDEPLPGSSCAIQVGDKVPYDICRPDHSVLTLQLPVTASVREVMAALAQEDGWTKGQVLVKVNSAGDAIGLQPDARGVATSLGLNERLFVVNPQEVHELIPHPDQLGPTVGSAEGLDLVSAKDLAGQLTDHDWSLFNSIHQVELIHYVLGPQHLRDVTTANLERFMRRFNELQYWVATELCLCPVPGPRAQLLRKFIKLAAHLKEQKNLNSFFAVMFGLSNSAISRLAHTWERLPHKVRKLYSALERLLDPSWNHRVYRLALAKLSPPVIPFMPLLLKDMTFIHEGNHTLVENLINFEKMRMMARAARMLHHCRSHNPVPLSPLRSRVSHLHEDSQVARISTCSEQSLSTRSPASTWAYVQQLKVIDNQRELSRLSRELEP
Chain of Rap guanine nucleotide exchange factor 4 (Homo sapiens) (Q8WZA2 whole entry, looked up): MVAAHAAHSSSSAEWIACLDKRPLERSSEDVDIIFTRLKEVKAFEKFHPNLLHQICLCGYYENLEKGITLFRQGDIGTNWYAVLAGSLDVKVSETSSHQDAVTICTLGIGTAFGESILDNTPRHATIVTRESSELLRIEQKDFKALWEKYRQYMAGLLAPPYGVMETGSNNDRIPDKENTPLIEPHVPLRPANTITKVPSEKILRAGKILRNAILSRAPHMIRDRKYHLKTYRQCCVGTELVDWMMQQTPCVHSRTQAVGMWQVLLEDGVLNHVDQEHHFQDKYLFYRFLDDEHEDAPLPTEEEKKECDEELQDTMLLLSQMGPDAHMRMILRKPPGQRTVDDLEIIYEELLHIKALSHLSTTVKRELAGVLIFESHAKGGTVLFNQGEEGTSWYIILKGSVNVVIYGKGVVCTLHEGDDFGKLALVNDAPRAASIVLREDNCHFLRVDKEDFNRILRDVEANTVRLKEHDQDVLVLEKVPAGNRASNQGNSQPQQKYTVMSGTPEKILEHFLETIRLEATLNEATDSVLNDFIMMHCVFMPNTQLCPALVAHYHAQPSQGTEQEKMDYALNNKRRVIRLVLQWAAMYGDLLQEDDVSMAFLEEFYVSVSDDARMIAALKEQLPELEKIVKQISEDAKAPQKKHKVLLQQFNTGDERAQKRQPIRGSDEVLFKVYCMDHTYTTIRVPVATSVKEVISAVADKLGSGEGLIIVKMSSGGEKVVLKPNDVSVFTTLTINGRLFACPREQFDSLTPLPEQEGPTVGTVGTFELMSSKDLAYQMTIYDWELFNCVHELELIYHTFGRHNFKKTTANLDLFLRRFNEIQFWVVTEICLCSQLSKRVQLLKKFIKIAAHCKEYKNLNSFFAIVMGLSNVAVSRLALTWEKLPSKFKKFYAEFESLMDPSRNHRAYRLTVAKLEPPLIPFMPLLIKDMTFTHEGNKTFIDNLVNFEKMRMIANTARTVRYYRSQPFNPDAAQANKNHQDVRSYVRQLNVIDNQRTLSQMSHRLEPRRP
Chain of Voltage-gated inwardly rectifying potassium channel KCNH2 (Homo sapiens) (Q12809 whole entry, looked up): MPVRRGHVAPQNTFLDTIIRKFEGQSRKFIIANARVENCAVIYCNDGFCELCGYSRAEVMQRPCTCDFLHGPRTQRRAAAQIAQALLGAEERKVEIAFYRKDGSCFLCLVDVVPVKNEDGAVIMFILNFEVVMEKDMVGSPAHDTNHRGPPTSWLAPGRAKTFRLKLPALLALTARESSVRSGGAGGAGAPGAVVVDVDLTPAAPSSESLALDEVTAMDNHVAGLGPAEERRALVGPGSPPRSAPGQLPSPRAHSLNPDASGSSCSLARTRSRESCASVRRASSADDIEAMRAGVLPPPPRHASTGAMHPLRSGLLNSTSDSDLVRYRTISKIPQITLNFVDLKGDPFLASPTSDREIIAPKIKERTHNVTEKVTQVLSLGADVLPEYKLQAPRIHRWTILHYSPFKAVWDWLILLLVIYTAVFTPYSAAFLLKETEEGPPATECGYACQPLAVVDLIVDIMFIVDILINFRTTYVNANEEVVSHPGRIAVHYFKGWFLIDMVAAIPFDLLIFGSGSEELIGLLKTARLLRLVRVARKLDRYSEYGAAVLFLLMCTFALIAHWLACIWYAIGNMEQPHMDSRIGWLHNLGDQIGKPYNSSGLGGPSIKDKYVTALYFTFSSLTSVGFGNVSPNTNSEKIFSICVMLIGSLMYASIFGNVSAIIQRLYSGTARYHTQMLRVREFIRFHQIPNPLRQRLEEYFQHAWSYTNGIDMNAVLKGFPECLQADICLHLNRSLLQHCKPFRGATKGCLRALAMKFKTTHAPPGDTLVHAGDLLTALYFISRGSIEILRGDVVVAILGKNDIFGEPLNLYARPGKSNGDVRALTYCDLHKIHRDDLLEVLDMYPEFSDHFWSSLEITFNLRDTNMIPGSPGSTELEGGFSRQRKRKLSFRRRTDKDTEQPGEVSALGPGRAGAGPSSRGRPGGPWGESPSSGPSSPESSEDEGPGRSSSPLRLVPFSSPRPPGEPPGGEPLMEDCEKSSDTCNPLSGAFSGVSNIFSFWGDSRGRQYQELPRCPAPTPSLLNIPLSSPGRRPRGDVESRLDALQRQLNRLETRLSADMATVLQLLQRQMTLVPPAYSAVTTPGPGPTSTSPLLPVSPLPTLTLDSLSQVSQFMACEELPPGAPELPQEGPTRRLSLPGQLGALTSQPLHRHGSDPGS
Chain of M-phase phosphoprotein 8 (Homo sapiens) (Q99549 whole entry, looked up): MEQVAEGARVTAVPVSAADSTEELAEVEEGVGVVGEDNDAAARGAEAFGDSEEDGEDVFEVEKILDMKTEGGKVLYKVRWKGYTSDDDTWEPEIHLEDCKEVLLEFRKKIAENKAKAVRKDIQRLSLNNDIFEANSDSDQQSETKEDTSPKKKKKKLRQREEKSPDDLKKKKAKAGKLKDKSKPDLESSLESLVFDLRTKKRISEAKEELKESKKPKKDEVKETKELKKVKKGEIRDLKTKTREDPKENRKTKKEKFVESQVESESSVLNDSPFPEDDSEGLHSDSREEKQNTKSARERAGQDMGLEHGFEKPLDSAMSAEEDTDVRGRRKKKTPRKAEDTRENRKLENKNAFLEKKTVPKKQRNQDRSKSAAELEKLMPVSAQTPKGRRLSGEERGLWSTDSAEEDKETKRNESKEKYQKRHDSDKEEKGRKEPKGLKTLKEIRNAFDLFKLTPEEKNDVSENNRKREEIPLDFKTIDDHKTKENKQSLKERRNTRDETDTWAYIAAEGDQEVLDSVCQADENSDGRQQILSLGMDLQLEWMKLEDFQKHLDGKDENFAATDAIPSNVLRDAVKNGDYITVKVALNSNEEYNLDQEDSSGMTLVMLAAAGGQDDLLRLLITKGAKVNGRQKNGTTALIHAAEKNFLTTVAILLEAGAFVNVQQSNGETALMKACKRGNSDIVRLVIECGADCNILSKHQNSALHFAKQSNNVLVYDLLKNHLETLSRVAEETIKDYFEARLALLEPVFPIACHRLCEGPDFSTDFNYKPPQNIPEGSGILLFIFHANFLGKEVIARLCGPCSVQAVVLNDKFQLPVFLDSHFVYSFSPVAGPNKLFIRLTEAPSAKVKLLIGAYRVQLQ
Chain of DNA repair nuclease/redox regulator APEX1 (Homo sapiens) (P27695 whole entry, looked up): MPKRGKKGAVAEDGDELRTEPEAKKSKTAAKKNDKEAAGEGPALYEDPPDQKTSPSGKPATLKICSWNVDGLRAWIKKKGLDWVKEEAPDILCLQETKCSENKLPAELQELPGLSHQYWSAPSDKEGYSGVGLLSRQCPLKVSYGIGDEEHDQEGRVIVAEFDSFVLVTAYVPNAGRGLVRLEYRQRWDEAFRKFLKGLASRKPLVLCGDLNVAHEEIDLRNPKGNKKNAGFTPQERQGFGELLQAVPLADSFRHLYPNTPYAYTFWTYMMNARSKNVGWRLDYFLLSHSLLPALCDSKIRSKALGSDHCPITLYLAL
Chain of Nicotinamide N-methyltransferase (Homo sapiens) (P40261 whole entry, looked up): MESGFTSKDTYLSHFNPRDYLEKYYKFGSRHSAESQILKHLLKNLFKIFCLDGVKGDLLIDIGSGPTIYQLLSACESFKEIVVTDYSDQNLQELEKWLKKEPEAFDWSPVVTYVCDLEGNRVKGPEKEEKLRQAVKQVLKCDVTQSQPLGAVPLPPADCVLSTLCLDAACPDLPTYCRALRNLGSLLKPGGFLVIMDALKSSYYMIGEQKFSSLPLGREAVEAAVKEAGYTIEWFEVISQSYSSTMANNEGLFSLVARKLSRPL
Chain of Ferritin light chain (Equus caballus) (P02791 2-175 limits assumed): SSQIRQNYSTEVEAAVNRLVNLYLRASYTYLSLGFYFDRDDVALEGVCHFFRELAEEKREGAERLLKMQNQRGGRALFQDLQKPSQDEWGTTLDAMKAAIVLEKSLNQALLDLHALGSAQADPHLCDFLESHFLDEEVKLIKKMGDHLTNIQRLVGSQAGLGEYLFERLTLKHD
Chain of Catechol O-methyltransferase (Homo sapiens) (P21964 whole entry, looked up): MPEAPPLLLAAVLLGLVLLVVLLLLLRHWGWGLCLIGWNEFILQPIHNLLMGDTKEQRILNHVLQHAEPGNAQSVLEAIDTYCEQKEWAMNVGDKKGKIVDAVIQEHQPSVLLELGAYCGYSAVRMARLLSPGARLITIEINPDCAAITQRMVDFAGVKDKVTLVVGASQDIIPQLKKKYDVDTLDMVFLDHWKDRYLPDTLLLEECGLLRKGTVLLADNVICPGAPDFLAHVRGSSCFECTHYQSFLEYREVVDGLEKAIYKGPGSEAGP

Cc1oc(-c2ccccc2)nc1CN1C(=O)CN=C(c2ccccc2)c2ccccc21
inactive: Potency [1] | activation [2] 7.27% [at 17.1 µM, percent relative to cAMP agonist control] | activation [3] 28.8% [at 30.8 µM]

Nc1ccc(Cl)cc1C(=O)c1ccccc1Cl
inactive: activation [2] 8.81% [at 17.1 µM, percent relative to cAMP agonist control] | activity change, negative = inhibition [4] -22.9% [at 12.7 µM] | activity change, negative = inhibition [5] -0.237% [at 30.8 µM]

CCOC(=O)[C@]12Cc3cc(Cl)ccc3[C@H]1N(CC(=O)OC)C(=O)c1ccccc12
inactive: Potency [1] | Potency [2] | Potency [3]

FC(F)(F)c1cccc(C2NCc3ccccc3-n3cccc32)c1 (stereo not given)
inactive: activation [2] 12.8% [at 17.1 µM, percent relative to cAMP agonist control] | activity change, negative = inhibition [4] 2.28% [at 12.7 µM] | activity change, negative = inhibition [5] -3.38% [at 30.8 µM]

C[C@@H]1O[C@@H](O[C@H]2C[C@@H](O)[C@]3(CO)[C@H]4[C@H](O)C[C@]5(C)[C@@H]([C@@H]6COC(=O)C6)CC[C@]5(O)[C@@H]4CC[C@]3(O)C2)[C@H](O)[C@H](O)[C@H]1O
active: Potency [16] 1580 nM
inactive: Potency [6] | Potency [7] | Potency [8] | Potency [9] | Potency [10] | Potency [11] | Potency [12] | outcome [13] | Potency [14] | outcome [15] | Potency [17] | Potency [18] | Potency [19] | outcome [20] | activation [21] 1.38% | outcome [22] | outcome [23] | Potency [24]

CCOC(=O)c1c(-c2ccccc2)oc2ccc(OC(=O)N(C)C)cc12
inactive: Potency [1] | Potency [2] | Potency [4] | outcome [5] | Potency [3]

CC(=O)c1cccc(NC(=O)NC[C@H]2C[C@@H]3CCN2C[C@@H]3c2cc(-c3ccc(F)cc3)nc(C)n2)c1
-9.36%: activity [27]
2.65%: activity [25]
5.17% [at 57.3 µM]: activity change, negative = inhibition [26]
3.37%: activity [28]
